Compound activity deposited in PubChem BioAssay by National Center for Advancing Translational Sciences (NCATS).
Rows were chosen to be rich in hits. Some 8.9% of all compounds tested hit in one or more screens of this group.
MCF10A rereplic: A quantitative high throughput screen for small molecules that induce DNA re-replication in MCF 10a normal breast cells; MCF 10A DNA re-replication, Hoechst nuclear intensity, 48 h; Potency, µM (titrated, usually from 46.1 µM), usual class: activators; 350,000 tested, 2.9% active; further: nearly all actives have a fitted effect of over 50% in size
KB-3-1 tox: qHTS assay for MDR1-selective chemotherapeutics: Primary screen using the parental adenocarcinoma cell KB-3-1 | KB-3-1 viability, CellTiter-Glo ATP luminescence, 72 h | 400,000 tested, 1.4% active | Potency, µM (top dose mostly 46.1 µM), actives largely listed as cytotoxic | AID 1347075, 2019; further: nearly all actives have a fitted effect of over 60% in size
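Cells are dispensed, compounds pinned in, plates held at 37 °C for 72 h, then CellTiter-Glo is added and luminescence read after 10 minutes. Cell line: parental KB-3-1 in phenol-red-free DMEM, 10% FBS.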
KB-V1 cytotox: qHTS assay for MDR1-selective chemotherapeutics: Primary screen using the drug-selected MDR subline cells KB-V1; KB-V1 MDR cells viability, CellTiter-Glo, 72 h; Potency, µM (top dose mostly 46.1 µM), hits mostly cytotoxic; 400,000 tested, 3.4% active; further: nearly all actives have a fitted effect of over 60% in size
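KB-V1 cells (P-gp-expressing MDR subline of KB-3-1) in phenol-red-free DMEM with 10% FBS were exposed to library compounds over a concentration series for 72 h at 37 degrees C. Viability read by CellTiter-Glo luminescence; concentration-effect curves fitted after normalization.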
DRD3 agonist: qHTS of D3 Dopamine Receptor Agonist: qHTS | D(3) dopamine receptor (Homo sapiens), P35462 | D3R DiscoveRx beta-arrestin cells, luminescence, 90 min | max activation, % | 410,000 tested, 0.58% active | AID 652048, 2013; in the data active means max activation above about 30%
Target sequence (P35462 whole entry, looked up): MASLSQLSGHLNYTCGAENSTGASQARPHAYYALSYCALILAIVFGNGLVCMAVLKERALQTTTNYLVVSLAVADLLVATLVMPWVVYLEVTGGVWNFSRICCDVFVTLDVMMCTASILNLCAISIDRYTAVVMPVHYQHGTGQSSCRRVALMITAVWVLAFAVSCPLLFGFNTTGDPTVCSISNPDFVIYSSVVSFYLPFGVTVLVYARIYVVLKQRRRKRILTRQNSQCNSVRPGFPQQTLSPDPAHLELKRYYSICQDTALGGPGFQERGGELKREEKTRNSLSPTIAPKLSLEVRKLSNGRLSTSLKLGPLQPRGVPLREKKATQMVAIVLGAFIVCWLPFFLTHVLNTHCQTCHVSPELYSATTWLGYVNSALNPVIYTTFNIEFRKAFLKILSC
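Cells at 1500/well, incubated overnight, then treated with pinned compounds (dopamine as control) for 90 min at 37 degrees C. DiscoveRx reagent added for 30 - 60 minutes at room temperature; luminescence read.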
SW480 rerep: A quantitative high throughput screen for small molecules that induce DNA re-replication in SW480 colon adenocarcinoma cells | SW480 DNA re-replication, Hoechst DNA content imaging, 48 h | Potency, µM (highest dose often 46.1 µM), usual class: activators | 340,000 tested, 1.8% active; further: nearly all actives have a fitted effect of over 55% in size
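DNA re-replication was detected as more nuclei of elevated Hoechst intensity after 48 hr exposure to compound (23 nL pinned per well of 250 cells).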
D3 antag: qHTS of D3 Dopamine Receptor Antagonist: qHTS. 360,000 tested, 2.5% active. D3R cells, DiscoveRx beta-arrestin luminescence, antagonist mode; stronger effect = lower value. max response, negative = inhibition, %; in the data active means max response below about -50%; inconclusive means no clear call, values can overlap the other calls
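Cells plated overnight at 1500 cells/well, then exposed to library compounds with dopamine controls for 90 minutes at 37 degrees C. DiscoveRx reagent added for 30–60 minutes at room temperature; luminescence read, quantitative HTS format.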
Of the large screens only hits and unclear results are named; the others gave an inactive call; ! = not active in a repeat. Unless noted, the call rests on the fitted dose curve; in most records, active means well fitted curve in the direction sought with a large enough effect; inconclusive means small, poorly fitted or top-dose-only effect, or another doubt; inactive means no such curve, though single readings can be large; an effect the other way counts as inactive or inconclusive.

Nc1nn(-c2ccccc2)c(N)c1N=Nc1ccc2c(c1)OCO2	MCF10A rereplic inconclusive, KB-3-1 tox 7.3µM, KB-V1 cytotox 3.3µM, SW480 rerep 16µM
Cc1cc(OCCOCC[N+](C)(C)Cc2ccccc2)ccc1C(C)(C)CC(C)(C)C	none (no result: MCF10A rereplic, KB-3-1 tox, KB-V1 cytotox, SW480 rerep, D3 antag)
CCOc1ccc2nc(N/C(N)=N/C(=S)Nc3cccc(OC)c3)nc(C)c2c1	SW480 rerep inconclusive
Cc1cc(NC(=O)CN(C)S(=O)(=O)c2ccc3c(c2)CCCC(=O)N3)ccc1Br	KB-3-1 tox inconclusive, KB-V1 cytotox 16µM (no result: MCF10A rereplic, SW480 rerep, D3 antag)
O=C(Nc1ccc(C(=O)NCCCN2CCN(c3ccccc3)CC2)cc1)C1=CSCCO1	D3 antag -73
C=CCn1c(-c2cc(OC)cc(OC)c2)n[nH]c1=S	D3 antag -58.9
CCOc1ccc(Nc2oc(-c3ccc(COc4ccc(OC)cc4)o3)nc2C#N)cc1	none (no result: MCF10A rereplic, SW480 rerep, D3 antag)
CCCS(=O)(=O)NC(=O)C1(C)CCCN(C(=O)c2ccco2)C1 (configuration not stated)	none (no result: MCF10A rereplic, SW480 rerep)
COc1cc(/C=C2\SC(=O)N(c3ccc(Cl)cc3)C2=O)cc([N+](=O)[O-])c1O	D3 antag -69.9
CN1OC[C@@H]2CN(Cc3ccccc3)[C@H](c3cccc(N4CCOCC4)c3)C[C@@H]21	MCF10A rereplic inconclusive
COc1ccc(-n2cc(CNC3CCN(C)CC3)c(-c3cccc(F)c3)n2)cc1	MCF10A rereplic 20.6µM, KB-3-1 tox inconclusive
COc1ccccc1NC(=O)C1=C(C)Nc2nnnn2C1c1cc(Br)c(O)c(OC)c1 (configuration not stated)	none (no result: MCF10A rereplic, SW480 rerep, D3 antag)
Cc1cc(C)cc(N2CC(c3nc(-c4ccccc4C)no3)CC2=O)c1 (configuration not stated)	none (no result: MCF10A rereplic, SW480 rerep, D3 antag)
CCc1ccc(C2=NN(S(C)(=O)=O)C(c3cccs3)C2)cc1 (configuration not stated)	KB-3-1 tox inconclusive, KB-V1 cytotox 15µM
Cc1ccc2[nH]c3c(c2c1)CN(C(=O)CN1CCCCC1)CC3	MCF10A rereplic inconclusive
CC(=O)Oc1ccc(N2C(=O)C3C(C2=O)C(C(=O)c2ccc(Cl)cc2)N2CCCC32)cc1 (configuration not stated)	MCF10A rereplic 18µM, KB-3-1 tox 18µM, KB-V1 cytotox inconclusive, SW480 rerep 4.6µM
CCOC(=O)c1nnn(-c2nc(N3CCCC3)nc(N3CCCC3)n2)c1-c1ccccc1	KB-3-1 tox inconclusive
Cc1ccc(S(=O)(=O)Nc2ccc3c(c2)OCCO3)cc1	KB-3-1 tox inconclusive, KB-V1 cytotox 23.1µM
N#Cc1cc2c(nc1SCC(=O)O)CCCCC2	none
CCOC(=O)c1c(-c2ccccc2)oc2cc(Br)c(OCc3ccccc3)cc12	none (no result: MCF10A rereplic, SW480 rerep, D3 antag)
COc1ccc(N2CCN(CC(=O)N3CCC(C)CC3)CC2)cc1	KB-V1 cytotox 18µM
Cc1ccc(NC(=O)CNC(C)c2ccccc2)cc1 (configuration not stated)	D3 antag inconclusive
CCc1ccc(OCC(O)CN2CCN(c3ccccc3)CC2)cc1 (configuration not stated)	MCF10A rereplic inconclusive, KB-V1 cytotox inconclusive, DRD3 agonist 41.1!, D3 antag -56.8!
O=c1cc(-c2ccccc2)n2c(SCc3ccc([N+](=O)[O-])cc3)nnc2[nH]1	none (no result: MCF10A rereplic, KB-3-1 tox, KB-V1 cytotox, SW480 rerep, D3 antag)
CC(C)(O)[C@@H]1CC[C@@](C)(C2CC[C@]3(C)C2[C@H](O)CC2[C@@]4(C)CC[C@H](O)C(C)(C)C4[C@@H](O[C@H]4O[C@@H](CO)[C@H](O)[C@@H](O)[C@@H]4O[C@@H]4O[C@H](CO)[C@@H](O)[C@H](O)[C@H]4O)C[C@]23C)O1 (stereo in doubt)	none
Cc1cc(/C=N/n2cnnc2)c(C)n1-c1ccccc1	KB-3-1 tox 3.3µM, KB-V1 cytotox 5.8µM
Nc1ccccc1C(=O)NNc1ncc(C(F)(F)F)cc1Cl	MCF10A rereplic 15µM, KB-V1 cytotox inconclusive, SW480 rerep 5.8µM
